Source: ChEMBL document CHEMBL3988442, “University of Dundee, Small-Polar-MMV Screening Library” (2021)

How the values were obtained:
[1] = molecular target: T1, Aspartate--tRNA(Asp/Asn) ligase (Mycobacterium tuberculosis (strain ATCC 25618 / H37Rv)) (UniProt P9WFW3); assay: Assay for Asp RNA synthetase-1 from Mycobacterium tuberculosis; assay type: functional; set-up: scale not given: direction of the effect not stated beside the values; conditions: 30 µM; note: in the data most compounds retested in dose-response had high values
T1 sequence (whole entry): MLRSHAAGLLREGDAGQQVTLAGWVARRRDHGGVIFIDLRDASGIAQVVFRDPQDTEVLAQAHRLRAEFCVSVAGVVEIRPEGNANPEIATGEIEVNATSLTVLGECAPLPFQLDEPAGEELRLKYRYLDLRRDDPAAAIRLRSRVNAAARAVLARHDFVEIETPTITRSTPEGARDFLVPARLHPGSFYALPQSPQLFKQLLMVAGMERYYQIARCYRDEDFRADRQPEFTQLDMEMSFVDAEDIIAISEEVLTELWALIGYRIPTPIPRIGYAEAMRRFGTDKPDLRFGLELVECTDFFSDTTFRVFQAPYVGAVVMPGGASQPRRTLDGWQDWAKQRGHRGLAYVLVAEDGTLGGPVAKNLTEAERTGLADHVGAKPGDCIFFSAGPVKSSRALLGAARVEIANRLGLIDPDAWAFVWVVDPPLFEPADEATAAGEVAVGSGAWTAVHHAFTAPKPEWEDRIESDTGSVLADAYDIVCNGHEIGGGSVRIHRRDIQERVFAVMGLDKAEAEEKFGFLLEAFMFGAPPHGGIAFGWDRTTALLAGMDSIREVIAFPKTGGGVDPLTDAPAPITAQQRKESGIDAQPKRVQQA

[2] = molecular target: Shiga toxin 2 (Escherichia coli O157:H7) (UniProt P09385+P09386); assay: E. coli 0.157:H7 Shiga Toxin SOP - stx2 screening assay; assay type: functional; set-up: scale not given: direction of the effect not stated beside the values; conditions: 30 µM

SMILES | Percent Effect [1] [%] | Percent Effect [2] [%]
NCCn1nc(C2CCN(Cc3ccc(Cl)c(Cl)c3)C2)c2nccnc21 (stereo not given) | -4 | -105
O=C(NCc1ccco1)[C@H]1C[C@H]2OCC[C@H]2N(S(=O)(=O)C2CC2)C1 | 0.786 | -24.1
Cn1ccnc1CN1CCCN(C(=O)c2ccc3c(c2)COC3)CC1 | 0.393 | 24.9
O=C(C1CCCc2[nH]ncc21)N1CCCC1 (stereo not given) | 2.61 | -4.59
Cc1cc(C2CCCN2CC(=O)N(CCC#N)c2ccccc2F)on1 (stereo not given) | 3.09 | 0.491
CCN1CCCC1CN(CCN(C)C)S(=O)(=O)c1ccc(C#N)cc1 (stereo not given) | -3.16 | -8.05
Cc1noc(C)c1C(=O)N1C[C@H]2CCC[C@@]2(COc2ccccn2)C1 | 4.65 | 2.11
O=C(NCCN1CCOCC1)NCC(O)c1cccc(F)c1 (stereo not given) | 2.52 | 4.91
Cc1noc(C)c1CN1CCN(C(=O)Cn2cncn2)CC1 | 3.12 | 7.4
Cn1ncc2c1CN(Cc1cccnc1)CC2COCC1CC1 (stereo not given) | 2.03 | -44.8
Cc1ccc(CNC(=O)CN2C=Nc3ccccc3S2(=O)=O)s1 | -0.759 | 9.11
COc1ccccc1OCc1cc(C(=O)N2CC=CC2C(C)C)n[nH]1 (stereo not given) | -0.752 | 15.8
CCc1n[nH]c(C2CN(C(=O)c3nc(C)n4ccccc34)CCO2)n1 (stereo not given) | 2.55 | -2.71
O=C(NCCOc1ccc(F)c(F)c1)NCc1cccc(CO)c1 | 0.257 | -6.88
COc1ccccc1Oc1ncccc1CNC(=O)C(C)N1CCCC1 (stereo not given) | -0.0279 | 6.37
CN1CCN(C[C@@H]2OC[C@H]3CN(Cc4ccsc4)CC[C@H]32)CC1 | -4.08 | 3.13
CCn1ccnc1CN1CCCN(C(=O)Cn2nc(C)cc2C)CC1 | 3.14 | 8.68
Cn1nc2c(cc1=O)CN(Cc1nnc(-c3ccco3)o1)CC2 | 15.6 | 2.57
CC(C)n1[nH]c(=O)c2c1NC(=O)CC2c1cccc(OC(F)F)c1 (stereo not given) | 0.474 | -12.1
O=C(c1ccc(-n2ccnc2)nc1)N1CCCC(n2cccn2)C1 (stereo not given) | -4.43 | 28.7
CCCc1ncc(C(=O)N2CCOC(c3nc(C)n[nH]3)C2)s1 (stereo not given) | 0.888 | 2.31
O=C(c1ccnnc1)N1C[C@H](Oc2cccnc2)[C@H]2OCCC[C@H]21 | 2.1 | 3.62
CC(=O)NC1CCCN(C(=O)NCc2ccc(-c3ccn[nH]3)cc2)C1 (stereo not given) | -1.85 | 1.62
O=C(COCc1nc(-c2ccncc2)no1)NC1CCCCC1 | 2.71 | -15.1
COCCN(Cc1ccc(F)cc1Cl)C(=O)c1ccncc1 | -5.35 | 12

SMILES | Percent Effect [1] [%] | Percent Effect [2] [%]
CN(Cc1ccco1)C(=O)C1CSCN1C(=O)c1cccnc1 (stereo not given) | 2.02 | 13.1
Cc1nc(N2CCCCC2)ncc1-c1cc(O)[nH]n1 | -0.348 | -1.17
CCOCC1CN(S(=O)(=O)N(C)C)Cc2cnn(C)c21 (stereo not given) | -3.4 | 6.68
Cc1cc(N(C)Cc2cc(C)on2)n2nc(C)c(C)c2n1 | 1.81 | -20
COC[C@H]1CCC[C@]12CN(C(=O)NCc1ccccc1)CCO2 | -3.75 | -17.2
CCc1nc(C2CCCN2Cc2nc(CCOC)no2)no1 (stereo not given) | 5.05 | -11.9
Cc1nc(C)n(C2CCCN(C(=O)c3ccc(NC4CC4)nc3)C2)n1 (stereo not given) | -1.66 | -7.5
COCCN1C(=O)[C@]2(CC[C@@H]3CN(C(=O)NC4CCCC4)C[C@@H]32)N=C1C | 0.379 | -4.86
Cc1nc(N2CCN(C)CC2)ncc1C(=O)N1CCC(O)(CO)CC1 | 3.4 | 5.75
COCC1CN(C(=O)c2ccnnc2)Cc2c1cnn2C (stereo not given) | 0.28 | -14.3
CCc1nc(CN2CCN(C(=O)CCc3ccccc3)CC2)cs1 | -4.18 | -33.2
CS(=O)(=O)NCc1cnc2n1CCN(Cc1ccsc1)CC2 | -2.39 | -23.6
CCc1nc(CC(=O)N2CCn3c(nnc3C(F)(F)F)C2)cs1 | 1.3 | 17.9
O=C(c1ccsc1)N1CCc2c(CNc3ncccn3)n[nH]c2C1 | -0.641 | -33.5
O=C(Cc1ccccc1Cl)N1CCCC(n2cncn2)C1 (stereo not given) | -1.83 | -37.6
O=C(NCc1csc(Br)c1)c1ccc(=O)[nH]n1 | -0.83 | -13.6
O=S(=O)(CCNC1CCc2ncnn2C1)c1ccccc1 (stereo not given) | 1.06 | -24.1
Cc1ccc(C)c(OC2CCN(C(=O)c3ccc(C)[nH]c3=O)CC2)c1 | -5.01 | 16
Cc1cc(N2CCC(Cc3ccccc3)CC2)nc(-c2ccncc2)n1 | -0.602 | -32.9
CCCC1CCCN(Cc2csc(-c3cnn(C)c3)n2)CC1 (stereo not given) | -1.75 | 20.9
O=C(NCCNc1ncccn1)C1CCN(CC(F)(F)F)CC1 | 2.17 | 21.6
CCn1cc(Br)c(C(=O)NCc2cnn(C)c2)n1 | -2.73 | -41.5
Cn1cc(-c2nc(CN3CCN(CCO)CC3)cs2)cn1 | -2.15 | 22.1
Cc1noc(C(C)C)c1C(=O)NS(=O)(=O)c1ccc2c(c1)OCCCO2 | 2.22 | -0.248
c1cc(OCc2ccc3c(c2)OCCO3)ccc1CNC1CC1 | -1.05 | -54.3

SMILES | Percent Effect [1] [%] | Percent Effect [2] [%]
CC(C)c1ncc(CN2CCCC(CO)C2)cn1 (stereo not given) | 0.491 | 5.71
O=C1CC(c2cccs2)c2snc(C(=O)O)c2N1 (stereo not given) | -3.23 | -4.3
O=C(c1ccsc1)N1CC(C(=O)N2CCOCC2)C2(CCOCC2)C1 (stereo not given) | -3.83 | -2.66
CC(C)Nc1ncnc2c1CCN(C(=O)c1ccncc1F)CC2 | -1.6 | -6.39
COCC(=O)N1CCC2(CC1)CC(CC(=O)NC1CC1)c1ccccc12 (stereo not given) | -1.39 | 9.56
Cc1ccc(NC(=O)NC(C)C(=O)N2CCS(=O)(=O)CC2)cc1 (stereo not given) | 1.19 | 12.8
CNC(=O)[C@H]1C[C@@H]2CN(C(=O)c3cscn3)C[C@@H]2N1S(C)(=O)=O | 2.65 | -4.53
COc1cccc2c1ccn2CC(=O)N[C@@H](CCSC)C(=O)O | 6.16 | -11.2
CCc1noc(C(C)N(C)CC(=O)Nc2c(C)cccc2C)n1 (stereo not given) | -10.4 | 10.3
Cc1nc(CN2CCCC(N(C)Cc3cscn3)C2)no1 (stereo not given) | 4.73 | -14.1
COCCN1CCOCC2(CCCN(Cc3ccc(C)o3)C2)C1 (stereo not given) | -0.582 | -6.63
CN(C)CCN1C(=O)CCC12CCN(C(=O)c1cccnc1)CC2 | -0.637 | -8.32
CC(C)c1noc(CCCC(=O)NC2CCS(=O)(=O)C2)n1 (stereo not given) | 0.955 | -17.4
COc1ccc(CN2CCC3(CC2)CCN(CC(C)C)C3=O)cc1 | -3.87 | 3.87
CC(C)C1CN(c2ncc(F)cn2)CCC(=O)N1Cc1ccc(F)cc1 (stereo not given) | 1.56 | -4.93
N#CCSCCCN1CCN(C(=O)c2ccc(Cl)cc2)CC1 | 0.593 | -35.2
FC(F)(F)Cc1noc(CN2CCCC2c2noc(C3CC3)n2)n1 (stereo not given) | 8.91 | 16.4
CCc1noc(C(C)N(C)CC(=O)Nc2ccc(C)cc2)n1 (stereo not given) | 1.52 | -3.18
Cn1cc(CN2CC3(CCN(C(=O)c4cscn4)C3)C2)cn1 | -5.56 | -18.3
c1csc(-c2nc(CN3CCOC(Cn4cncn4)C3)co2)c1 (stereo not given) | 21.8 | 19.9
COCCc1noc(CNC2CCSC2)n1 (stereo not given) | -5.83 | 6.26
CNS(=O)(=O)c1cccc(CNc2ccc(C(F)(F)F)nn2)c1 | -3.88 | 14.2
Cc1ccc(-c2nc(CN3CCn4c(nnc4C4CC4)C3)cs2)o1 | -4.03 | -88.7
CN(C)C(CNC(=O)c1cccc(-n2cnnn2)c1)c1ccccc1Cl (stereo not given) | 3.08 | -14.9
CC(=O)N1CCn2cc(CNC(=O)c3cccn3C)nc2C1 | 1.43 | -9.92

SMILES | Percent Effect [1] [%] | Percent Effect [2] [%]
Cc1cc(NC(=O)CN2CCn3c(nnc3C(C)C)C2)no1 | -3.23 | -39.9
CN(CC1CC1)C(=O)CN(Cc1cccc(O)c1)C1CCC(O)CC1 (stereo not given) | -0.296 | 6.41
COc1cccc(N2CCN(CC(O)c3ccc(C)cc3)CC2)c1 (stereo not given) | 8.45 | 10.4
Cc1ccoc1C(=O)N1C[C@@H]2[C@@H](C1)OCC(=O)N2Cc1cccnc1 | 2 | -12.8
CCn1cnnc1C1CCN(C(=O)c2ccc(C(=O)OC)s2)CC1 | -7.04 | 7.28
CC(=O)N1C[C@@H](c2ccsc2)[C@@H]2CN(Cc3cccc(Cl)c3)CC[C@@H]21 | -0.368 | -9.53
CC(C)Cc1noc(CN2CCOC(Cn3cncn3)C2)n1 (stereo not given) | 1.02 | 16.9
Cc1ccc(C(O)CNCc2c(C(C)C)nn(C)c2N(C)C)cc1 (stereo not given) | -5.77 | 10.4
O=C(Nc1cccnc1)[C@H]1C[C@@H]2CN(C(=O)NC3CCCC3)C[C@H]1O2 | 2.61 | -2.93
COc1ncc(C2CC(=O)NCc3nc4ccccn4c32)cn1 (stereo not given) | -1.4 | 15
COCCN1CCC(NCc2cccc(F)c2)C1 (stereo not given) | -3.37 | -17.4
CNC(=O)[C@@]12CCO[C@@H]1CCN(Cc1scnc1C)C2 | -0.714 | -2.91
COc1ccc(NC(C)C(=O)N2CCN(c3ncccn3)CC2)cn1 (stereo not given) | -4.63 | 5.46
O=C(Cc1ccccc1F)N1C[C@@H]2COC[C@]2(COc2cccnc2)C1 | 6.28 | 3.35
Cc1cnn(CC2CN(CCc3ccncc3)CCO2)c1 (stereo not given) | 8.62 | -2.69
N#Cc1ccc(OCCNc2cccc(C(=O)N3CCOCC3)c2)cc1 | 1.46 | -43.4
Cn1cnc2c1CCN(Cc1cccc(OCC(N)=O)c1)C2 | -4.08 | -24.5
Cc1nn(CC(=O)N2CCCC2Cn2cccn2)c(C)c1Cl (stereo not given) | 0.155 | -3.65
Cc1cc(C)n(C2CN(Cc3noc(-c4ccccc4)n3)C2)n1 | 4.04 | -51.5
COc1cc2cc(C(=O)O)n(C)c2c(OC)c1OC | -3.95 | 1.12
CCn1cc(NC(=O)C2CCN(Cc3noc(C(C)C)n3)CC2)cn1 | 1.21 | -21.2
O=C(NCCCN1CCOCC1)c1ccn(-c2ccc3ccccn23)n1 | 3.71 | -18.9
O=C1CC(c2cccnc2)C2(CCN(C(=O)c3ccncc3)CC2)N1 (stereo not given) | -5.73 | 7.39
Cc1ccc(-c2nc(CNCCn3cccn3)cs2)o1 | -0.233 | 13
CN(Cc1noc(C2CC2)n1)C1CCN(Cc2nnc(C3CC3)o2)C1 (stereo not given) | 4.05 | -15.5
